In PubChem BioAssay:

Columns and labels:
[1] = system: Botulinum neurotoxin type F light chain protease (Clostridium botulinum); experiment: Botulinum neurotoxin type F light chain protease inhibition, multiplex microsphere flow cytometry, validation set (AID 588459); details: multiplex microsphere protease substrate cleavage assay, at 10 µM, hits give high values
[2] = target: Botulinum neurotoxin type A (Clostridium botulinum) (UniProt P0DPI0); experiment: BoNT/A light chain protease inhibitors, biochemical, multiplex microsphere flow cytometry, validation set (AID 588460); details: at 10 µM, hits give high values
[3] = target: Lethal factor (Bacillus anthracis) (UniProt P15917); experiment: Lethal factor protease inhibitors, Bacillus anthracis, multiplex microsphere cleavage assay, validation set (AID 588461); details: flow cytometry, at 10 µM, hits give high values

Measured: inhibition

CCOc1ncnc2c1[nH]c1ccccc12
inactive: [1] 5.6% | [2] 0.5% | [3] -0.4%

CCN(CC)c1ccc([C@H]2[C@@H]3CCCC[C@]3(O)CCN2CC(=O)NCc2ccco2)cc1
inactive: [1] -1.2% | [2] 0.9% | [3] -7.7%

O=C(O)c1ccccc1C(=O)OCCCCOC(=O)c1ccccc1C(=O)O
inactive: [1] 5.9% | [2] -0.6% | [3] 3.5%

NC(=O)c1cnccn1
inactive: [1] 0.4% | [2] 0.7% | [3] 5.7%

COc1cccc(OCc2cc(C3Nc4ccccc4C(=O)N3Cc3ccco3)ccc2OC)c1 (stereo not given)
inactive: [1] -1% | [2] 0.9% | [3] -2.1%

CCOC(=O)/C=C1\NC(C)(C)Cc2cc(OC)c(OC)cc21
inactive: [1] 0.2% | [2] -0.4% | [3] -2.8%

CCOc1ccc(N2C(=O)CC(NCCNc3ccc([N+](=O)[O-])cn3)C2=O)cc1 (stereo not given)
inactive: [1] 0.9% | [2] 1.6% | [3] -3.4%

Cc1ccc(C(=O)COC(=O)c2cnccn2)cc1[N+](=O)[O-]
inactive: [1] 2.8% | [2] -0.2% | [3] -5.2%

CCN1CCN(C(=O)N[C@@H](C(=O)N[C@@H]2C(=O)N3[C@@H]2SC(C)(C)[C@@H]3C(=O)O)c2ccccc2)C(=O)C1=O
inactive: [1] -1.5% | [2] 0.3% | [3] 1.4%

COc1ccc2cc(CCC(C)=O)ccc2c1
inactive: [1] -2.3% | [2] 0.4% | [3] 6.3%
